Sampled rows, rich in hits. Any-hit rate of the full collection: about 11%.
HPGD inh – qHTS Assay for Inhibitors of HPGD (15-Hydroxyprostaglandin Dehydrogenase); purified HPGD, NADH fluorescence kinetic, PGE2 substrate; Potency, µM, inactives show at the top dose activity change, negative = inhibition, usual class: inhibitors; hit rate 4.3% among 150,000; AID 894, 2007; further: potency means the concentration at half of the fitted maximal effect
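NADH formation kinetics: reaction with 30 uM PGE2 and 1 mM NAD+ (final), 20 nM enzyme, Tris-HCl pH 8 with Tween 20, after 15 min compound preincubation at room temperature. Fluorescence change, last versus first of five reads.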
IMPase inh – qHTS Assay for Identifying the Cell-Membrane Permeable IMPase Inhibitors; inhibition (IP1 accumulation), % at 46.1 µM; Inositol monophosphatase 1 (Rattus norvegicus), P97697; CHO-M1 cells, IP1 accumulation, HTRF TR-FRET ratio; 120,000 tested, under 10 active; active means well fitted curve in the direction sought with a large enough effect in the signal ratio, not every such curve was filed as active; inconclusive means small, poorly fitted or top-dose-only effect, or a change in a side signal; inactive means no such curve, though single readings can be large or run the other way; the % refers to the signal ratio;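 further: cells stimulated with carbachol in lithium chloride buffer; plate controls were DMSO basal wells for no effect and reference inhibitor wells for full effect; higher means more IMPase inhibition seen as more IP1 and lower FRET ratio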
Target sequence (P97697 whole entry, looked up): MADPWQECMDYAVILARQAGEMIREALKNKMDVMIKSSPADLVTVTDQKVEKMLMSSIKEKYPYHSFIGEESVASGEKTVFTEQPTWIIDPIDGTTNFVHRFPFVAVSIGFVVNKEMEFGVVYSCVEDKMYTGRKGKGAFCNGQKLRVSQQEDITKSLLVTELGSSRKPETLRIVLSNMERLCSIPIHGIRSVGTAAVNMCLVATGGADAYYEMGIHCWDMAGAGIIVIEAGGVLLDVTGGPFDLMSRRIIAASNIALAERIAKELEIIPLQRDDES
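In this qHTS, compounds (final up to 46 uM) act on CHO-M1 cells that are then activated through the M1 receptor with carbachol, in pH 7.4 buffer containing 50 mM LiCl, for 30 min. IP1 accumulation is quantified by the IP-One immunoassay.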
NPSR antag – qHTS Assay for Antagonists of the Neuropeptide S Receptor: cAMP Signal Transduction; Potency, µM (series often up to 38.3 µM), for inactives: top-dose activity change, negative = inhibition, most hits filed as inhibitors; Q6W5P4; CHO-NPSR cells, cAMP TR-FRET, antagonist mode; hit rate 1% among 220,000; AID 1461, 2008; active means well fitted curve in the direction sought with a large enough effect; inconclusive means small, poorly fitted or top-dose-only effect, or another doubt; inactive means no such curve, though single readings can be large; an effect the other way counts as inactive or inconclusive; further: potency means the concentration at half of the fitted maximal effect; nearly all actives have a fitted effect of over 50% in size
Target sequence (Q6W5P4 whole entry, looked up): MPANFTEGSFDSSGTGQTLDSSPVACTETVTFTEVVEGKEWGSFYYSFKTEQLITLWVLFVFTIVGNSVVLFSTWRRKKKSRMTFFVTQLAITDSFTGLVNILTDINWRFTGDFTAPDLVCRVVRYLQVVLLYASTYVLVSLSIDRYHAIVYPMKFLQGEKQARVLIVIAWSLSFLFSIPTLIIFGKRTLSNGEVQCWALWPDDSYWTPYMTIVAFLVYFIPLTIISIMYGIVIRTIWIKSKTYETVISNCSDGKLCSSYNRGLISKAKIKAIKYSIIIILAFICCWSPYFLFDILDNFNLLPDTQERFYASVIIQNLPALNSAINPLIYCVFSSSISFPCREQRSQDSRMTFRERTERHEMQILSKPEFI
PNC inhibitor – High Content Assay for Compounds that inhibit the Assembly of the Perinucleolar Compartment; PC3M PTB-GFP, PNC prevalence imaging, 16 h; active compounds read low; hit rate 3.1% among 140,000; activity change (PNC), negative = inhibition, % at 10 µM;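 active means readout at or below -70, meaning at least 70% loss of cells showing the perinucleolar compartment, a nuclear body marking cancer cells; inconclusive means readout between -30 and a set limit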;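 further: plate controls were DMSO wells for no effect and camptothecin positive control wells for full effect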
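Read-out is percentage of cells bearing a perinucleolar compartment, from automated 20x imaging of fixed, Hoechst-stained PC3M PTB-GFP cells. Cells were seeded 4 h, then exposed 16 h to compound (23 nl of library stock) in duplicate plates.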
ALDH1A1 inh – qHTS Assay for Inhibitors of Aldehyde Dehydrogenase 1 (ALDH1A1); Aldehyde dehydrogenase 1A1 (Homo sapiens), P00352; Purified ALDH1A1, NADH fluorescence, propionaldehyde substrate; Potency, µM (series often up to 75.3 µM), without a hit: at the top dose activity, negative = inhibition, usual class: inhibitors; hit rate 7.3% among 220,000; AID 1030, 2008;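 further: potency means the concentration at half of the fitted maximal effect; plate controls were no enzyme wells and a reference inhibitor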
IMPase Li inh – qHTS Assay for Identifying the Cell-Membrane Permeable IMPase Inhibitors: Potentiation with Lithium. CHO-M1 cells, IP1 TR-FRET (IP-One), carbachol + lithium. Potency, µM (titrated, usually from 59.4 µM), inactives show top-dose activity, negative = IMPase inhibition, usual class: inhibitors. hit rate 0.35% among 210,000. AID 1457, 2008; active means well fitted curve in the direction sought with a large enough effect; inconclusive means small, poorly fitted or top-dose-only effect, or another doubt; inactive means no such curve, though single readings can be large; an effect the other way counts as inactive or inconclusive;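 further: IP1 builds up when IMPase is blocked and the TR-FRET signal falls; potency means the concentration at half of the fitted maximal effect; plate controls were basal vehicle for no effect and high inhibitor control for full effect; nearly all actives have a fitted effect of over 50% in size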
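CHO cells stably expressing M1 receptor (2000/well) were cultured 16–30 h, then exposed to compounds with a small lithium addition for 30 min at 37C. IP1 was measured by TR-FRET competition; AC50 from Hill fits.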
* = called active by the depositor; ? = inconclusive; . = no result shown; ! = a repeat was not active; [ ] = dose if it differs, or a comment. Unless noted, the call rests on the fitted dose curve; in most records, active means well fitted inhibition curve with a large enough effect (not every such curve was filed as active); inconclusive means small, poorly fitted or top-dose-only effect, or another doubt; inactive means no such curve, though single readings can be large or run the other way. Unless noted, on the % scale 0 is the no-effect control and ±100 the full control effect.

SMILES | HPGD inh | IMPase inh | NPSR antag | PNC inhibitor | ALDH1A1 inh | IMPase Li inh
Cc1cc(/C=C2\C(=O)NC(=O)N(c3ccc(Cl)cc3)C2=O)c(C)n1-c1sc2c(c1C#N)CCCC2 | 10µM* | 10 | -4%[46.1 µM] | 51 | 0.25µM* | 15%
CC(ON1CC1(C(F)(F)F)C(F)(F)F)(C(N)=O)C(N)=O (stereo unspecified) | -5% | . | 8% | -93* | 8% | -2%
Nc1ccc(Cl)cc1N | -18% | . | . | . | 8.9µM* | 21%
COc1ccc(C(=O)C2CCCN(Cc3ccc(C)s3)C2)c(OC)c1 (stereo unspecified) | . | . | 17% | . | -5% | 13%
CC1(C)CC(=O)C(C=NCCN2CCN(C(=O)Cc3ccc(F)cc3)CC2)=C(O)C1 | -15% | -9 | 5%[46.1 µM] | 23 | 18µM* | 1%[38.3 µM]
CCC(=NCCC(c1ccccc1)c1ccccc1)c1c(O)n(C)c(=O)n(C)c1=O | -5% | 36 | -23% | -12 | -15% | 14%
Cc1ccc(C(=O)NC(O)C(Cl)(Cl)Cl)cc1 (stereo unspecified) | 14µM* | -4 | -5%[46.1 µM] | ? | 0% | 0%
CC(C)N1CCN(Cc2cccc([N+](=O)[O-])c2)CC1 | . | . | 20% | . | 3.5µM* | 14%
Cc1nc2ccc(Nc3nc4cc(S(=O)(=O)N5CCOCC5)ccc4o3)cc2s1 | 8.9µM* | 13 | -26%[46.1 µM] | ? | 3.5µM* | 5%[38.3 µM]
Cc1cc(/C=C2\C(=O)NC(=O)N(Cc3ccco3)C2=O)c(C)n1-c1ccc(O)cc1 | . | . | 7% | . | ? | 24%
CC(C(=O)N1CCC2(CC1)OCCO2)C1Sc2ccccc2NC1=O (stereo unspecified) | 1% | -6 | 2%[46.1 µM] | ? | 0% | -5%[38.3 µM]
CC(O)(CS(=O)(=O)c1ccccc1)C(=O)Nc1cccc(C(F)(F)F)c1 (stereo unspecified) | 0.0018µM* | -7 | -12%[46.1 µM] | 17 | 25% | -5%[38.3 µM]
Cc1ccc(/C=C2/C(=O)NC(=O)N(CCc3ccc(F)cc3)C2=O)s1 | 7.1µM* | . | -22% | ? | ? | -2%
CCc1cccc(C)c1N(C(=O)CCl)C(C)COC (stereo unspecified) | -7% | . | . | . | 6% | 4%
CN(C)c1ccc(/C=C2\C(=O)NC(=O)N(Cc3ccc(F)cc3)C2=O)cc1 | . | . | 10% | . | . | .
CCN(CC)C(=O)C(C(=O)c1cccc([N+](=O)[O-])c1)n1cc(Cl)ccc1=O (stereo unspecified) | . | . | -28% | . | 18µM* | 4%
Cc1cc(C)nc(-n2c(C)nc3cc(Cl)ccc3c2=O)c1 | -8% | -5 | -6%[46.1 µM] | -1 | 4% | 14%[38.3 µM]
CCN(CC)CCOC(=O)c1ccc(N=Cc2c(O)[nH]c(=O)[nH]c2=O)cc1 | -10% | -10 | 0%[46.1 µM] | -11 | -3% | 10%[38.3 µM]
Cc1ccccc1N1C(=O)NC(=O)/C(=C\c2cnn(-c3ccccc3)c2)C1=O | 10µM* | . | ? | -13 | 18µM* | 5%
O=C(O)Cc1ccccc1 | -1% | . | . | . | -5% | 6%
Clc1cccc(Cl)c1 | -10% | . | . | . | -9% | 14%
O=C(Nc1ccccc1)N1CC2CC(C1)c1cccc(=O)n1C2 (stereo unspecified) | . | . | 4% | . | 4% | 5%
Cc1cc(C)nc(N2Cc3ccccc3C2=N)n1 | . | . | -5% | . | -1% | 19%
C=CCO | -8% | . | . | . | -3% | 5%
Cc1cc(C)nc(NS(=O)(=O)c2ccc(N=Cc3c(O)n(C)c(=O)n(C)c3=O)cc2)n1 | . | . | -4% | . | 5% | 9%
SMILES | HPGD inh | IMPase inh | NPSR antag | PNC inhibitor | ALDH1A1 inh | IMPase Li inh
O=C(c1ccco1)N1CCC2(CC1)CN(Cc1ccncc1)C2 | -4% | . | . | . | 13µM* | 20%
Fc1ccc(Cn2nnnc2CN2CCC(n3nnc4cc(C(F)(F)F)ccc43)CC2)cc1 | . | . | -60% | . | . | .
CN(C)C1C(=O)C(C(N)=O)=C(O)[C@@]2(O)C(=O)C3=C(O)c4c(O)cccc4[C@@](C)(O)C3CC12 (stereo partly specified) | -21% | . | . | . | -9% | 4µM*
Cc1cc(OC(=O)c2cccs2)c2c3c(c(=O)oc2c1)CCCC3 | -6% | . | -11% | 22 | 13µM* | 15%
Cc1cc(OC(=O)c2ccco2)c2c3c(c(=O)oc2c1)CCCC3 | -11% | 14 | -12%[46.1 µM] | 30 | 14µM* | 8%[38.3 µM]
COc1cc(C)c(CN2CCN(c3ccccc3)CC2)cc1C | -11% | 4 | -27%[46.1 µM] | -13 | 1% | 10%[38.3 µM]
CC(=O)NC(Cc1ccc(N(CCCl)CCCl)cc1)C(=O)NC(C(=O)O)C(C)C (stereo unspecified) | . | . | 2% | . | -14% | -1%
C=CCc1ccc(O)c(OC)c1 | 2% | -2 | . | . | 14µM*! | 2%
OC1(c2ccc(F)cc2)CC2CCC(C1)N2Cc1nnnn1C1CCCC1 (stereo unspecified) | -2% | 5 | -10%[46.1 µM] | -7 | 2µM* | 1%[38.3 µM]
CC[C@H](C)C(=O)O[C@@H]1[C@H](O)[C@@H]2[C@H](CN3C[C@@H](C)CC[C@@H]3[C@@]2(C)O)[C@@H]2C[C@@]34O[C@@]5(O)[C@@H](OC(=O)[C@](C)(O)CC)CC[C@@]3(C)[C@H]5[C@H](OC(C)=O)[C@@H](OC(C)=O)[C@H]4[C@]12O | 4% | -5[20.6 µM] | . | . | 10%[20.9 µM] | -3%
Fc1ccc2c(c1)nnn2C1CCN(Cc2ccccc2)CC1 | -15% | 3 | -6%[46.1 µM] | -13 | ? | 43%[38.3 µM]
Cc1ccc(C)c(Cn2c(C(=O)O)c(C=O)c3ccccc32)c1 | . | . | -13% | . | 19µM* | 5%
Cn1cc(NC(=O)CCl)cn1 | . | . | 3% | . | 18µM* | -20%
O=C(c1cc([N+](=O)[O-])ccc1N1CCNCC1)N1CCOCC1 | -24% | -6 | 17% | 5 | ? | 5%
CCOc1cc(C=C2C(=O)NC(=O)NC2=O)ccc1OS(=O)(=O)c1ccccc1 | 13µM* | 3 | -17%[46.1 µM] | 72 | ? | 18%[38.3 µM]
O=[N+]([O-])c1ccc(N2CCCC2)c(F)c1Br | -17% | . | 3% | -20 | ? | 15%
CN1[C@@H]2CC[C@H]1CC(O)C2 (stereo partly specified) | -8% | -3[20.6 µM] | . | . | -2%[20.9 µM] | -2%
COC(=O)C(O)(c1ccc(NC(=S)NC(=O)c2ccccc2)cc1)C(F)(F)F (stereo unspecified) | -6% | 4 | -12%[46.1 µM] | -11 | 25µM* | 3%[38.3 µM]
CCC(C)N1C(=O)/C(=C\c2cnc(N(C)C)nc2)C(=O)NC1=S (stereo unspecified) | . | . | ? | . | -9% | 10%
Cc1cc(/C=C2\C(=O)NC(=O)N(c3ccc(F)cc3)C2=O)c(C)n1-c1ccc(C(=O)O)cc1 | . | . | 6% | . | 7.9µM* | -1%
C/C(=N\N=C(N)N)c1ccccc1 | . | . | -3% | . | . | .
CCOC(=O)c1ccc(NC(=O)c2c(O)[nH]c(=O)[nH]c2=O)cc1 | 14µM* | 4 | -2%[46.1 µM] | ? | ? | ?
CCC#N | -17% | . | . | . | ? | -3%
CC(=O)Nc1ccccc1C(=O)OCc1ccc(C(=O)c2ccccc2)cc1 | 25µM* | 8 | ? | 10 | ? | -2%[38.3 µM]
